Only some compounds are listed: those with a hit (about 1.3% of all), similar ones and a draw of the others.
EPAC2 antag – qHTS for Antagonist of cAMP-regulated guanine nucleotide exchange factor 2 (EPAC2): primary screen; EPAC2 GEF exchange of Rap1B-BODIPY-GDP, fluorescence; AID 720708, 2013; hit rate 0.18% among 360,000; Potency, µM (top dose mostly 114 µM), usual class: inhibitors; further: nearly all actives have a fitted effect of over 45% in size
EPAC2 agonist – qHTS for Agonist of cAMP-regulated guanine nucleotide exchange factor 4 (EPAC2): primary screen; Rap guanine nucleotide exchange factor 4 (Homo sapiens), Q8WZA2; Potency, µM (top dose mostly 154 µM), hits mostly activators; EPAC2 activation, biochemical qHTS; response scale: 100% = 6.5 mM cAMP response; AID 720711, 2013; hit rate 0.079% among 360,000; further: nearly all actives have a fitted effect of over 50% in size
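Compounds were titrated in qHTS against a Rap1B-BODIPY-GDP (250 nM) complex with EPAC2 (100 nM) and GDP (50 uM). BODIPY-GDP release tracked at 480/540 nm over 30 min at room temperature, normalized to 6.5 mM cAMP.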
EPAC1 antag – qHTS for Antagonist of cAMP-regulated guanine nucleotide exchange factor 3 (EPAC1): primary screen | Rap guanine nucleotide exchange factor 3 (Homo sapiens), O95398 | EPAC1 GEF assay, Rap1b-BODIPY-GDP exchange fluorescence | Potency, µM (doses to about 115 µM), actives largely listed as inhibitors | hit rate 0.14% among 360,000 | AID 720709, 2013; further: nearly all actives have a fitted effect of over 50% in size
EPAC1 ag – qHTS for Agonist of cAMP-regulated guanine nucleotide exchange factor 3 (EPAC1): primary screen; Rap guanine nucleotide exchange factor 3 (Homo sapiens), O95398; EPAC1 agonist qHTS, biochemical assay; response scale: 100% = response to 6.5 mM cAMP; Potency, µM (titrated, usually from 154 µM), most hits filed as activators; hit rate 0.073% among 360,000; AID 720707, 2013; further: nearly all actives have a fitted effect of over 60% in size
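Normalized to 6.5 mM cAMP, activity reflects EPAC1-catalysed release of BODIPY-GDP from Rap1B, followed kinetically over 30 min at 480 nm excitation, 540 nm emission. Reaction contained 100 nM EPAC1, 250 nM Rap1B-BODIPY-GDP, 50 uM GDP.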
USP1 inh – Inhibitors of USP1/UAF1: Primary Screen; Ubiquitin carboxyl-terminal hydrolase 1 (Homo sapiens), O94782; recombinant USP1/UAF1, Ub-Rhodamine cleavage fluorescence; Potency, µM (highest dose often 57.1 µM), most hits filed as inhibitors; hit rate 0.23% among 390,000; AID 743255, 2014; further: nearly all actives have a fitted effect of over 60% in size
Target sequence (O94782 whole entry, looked up): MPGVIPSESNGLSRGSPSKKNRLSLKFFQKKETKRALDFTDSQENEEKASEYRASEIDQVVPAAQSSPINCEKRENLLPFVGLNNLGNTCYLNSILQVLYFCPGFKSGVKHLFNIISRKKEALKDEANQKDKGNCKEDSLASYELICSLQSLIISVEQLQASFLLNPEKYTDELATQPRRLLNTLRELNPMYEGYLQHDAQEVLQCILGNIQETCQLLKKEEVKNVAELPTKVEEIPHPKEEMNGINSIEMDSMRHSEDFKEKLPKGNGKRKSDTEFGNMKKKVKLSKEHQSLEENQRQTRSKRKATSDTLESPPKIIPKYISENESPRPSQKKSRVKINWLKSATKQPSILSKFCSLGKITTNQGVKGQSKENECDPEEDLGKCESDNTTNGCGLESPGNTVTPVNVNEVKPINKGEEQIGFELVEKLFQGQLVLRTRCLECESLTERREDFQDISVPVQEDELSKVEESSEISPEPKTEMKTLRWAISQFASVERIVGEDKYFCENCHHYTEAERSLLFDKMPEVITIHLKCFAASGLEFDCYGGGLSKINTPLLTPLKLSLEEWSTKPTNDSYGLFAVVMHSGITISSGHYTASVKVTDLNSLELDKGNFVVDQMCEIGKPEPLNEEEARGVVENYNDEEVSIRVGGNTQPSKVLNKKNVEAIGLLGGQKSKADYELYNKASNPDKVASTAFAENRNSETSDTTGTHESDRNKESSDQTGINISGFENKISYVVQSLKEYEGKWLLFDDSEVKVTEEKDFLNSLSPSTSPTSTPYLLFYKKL
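High-throughput fluorogenic screen: 1nM USP1/UAF1 complex, Ub-Rho substrate 150nM final, 50mM HEPES pH 7.8 with 0.5mM EDTA, 0.1 mg/ml BSA, 1mM TCEP and 0.01% Tween-20.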
ALOX12 inh – Primary qHTS assay for inhibitors of human arachidonate 12S-lipoxygenase (ALOX12): Round 2; Polyunsaturated fatty acid lipoxygenase ALOX12 (Homo sapiens), P18054; purified 12hLO, xylenol orange hydroperoxide absorbance; Potency, µM (titrated, usually from 108 µM), most hits filed as inhibitors; hit rate 1.1% among 580,000; AID 1671190, 2021
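Purified human 12hLO (150 nM final) in 25 mM Hepes, 0.01% Triton X-100, pH 7.0 was preincubated 15 min at room temperature with compound. Then 40 uM arachidonic acid was added, 30 min. Hydroperoxide was read by Fe-XO absorbance ratio 573/405 nm.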
Each line names hits and unclear results; the compound was inactive in the other large screens; ! = not confirmed by another sample. The call rests on the fitted dose curve; in most records, active means well fitted curve in the direction sought with a large enough effect; inconclusive means small, poorly fitted or top-dose-only effect, or another doubt; inactive means no such curve, though single readings can be large; an effect the other way counts as inactive or inconclusive.

COC(=O)/C(C#N)=C/c1ccc(-c2ccc(S(N)(=O)=O)cc2)o1	none
COCCN1CCC(OC(C)=O)C(C)C1C (centres undefined)	none (no result: EPAC2 antag, EPAC2 agonist, EPAC1 antag, EPAC1 ag, USP1 inh)
CCN(c1ccccc1)c1cc2ccccc2c(=O)[nH]1	EPAC1 antag inconclusive, USP1 inh 25µM
COc1ccccc1CNc1ccnc(-c2ccc(N(C)C)cc2)n1	ALOX12 inh 25µM (no result: EPAC2 antag, EPAC2 agonist, EPAC1 antag, EPAC1 ag, USP1 inh)
CN(C)NC(=S)NC1CC2CCC1C2 (centres undefined)	EPAC1 antag inconclusive, ALOX12 inh 17.8µM
CC(C)(C)c1ccc(-c2nnc(SCC(=O)N3CCCC3)n2C2CCCC2)cc1	none (no result: EPAC2 antag, EPAC2 agonist, EPAC1 antag, EPAC1 ag, USP1 inh)
COC(=O)c1[nH]c2ccc(F)cc2c1NC(C)=O	none (no result: EPAC2 antag, EPAC2 agonist, EPAC1 antag, EPAC1 ag, USP1 inh)
C=CCNCc1ccccc1F	none (no result: EPAC2 antag, EPAC2 agonist, EPAC1 antag, EPAC1 ag, USP1 inh)
COc1cccc(NC(=O)COc2nc(C(C)C)c3c(c2C#N)CCC3)c1	none (no result: EPAC2 antag, EPAC2 agonist, EPAC1 antag, EPAC1 ag, USP1 inh)
CNc1ccnc(-c2ccccc2OC)n1	ALOX12 inh 16µM (no result: EPAC2 antag, EPAC2 agonist, EPAC1 antag, EPAC1 ag, USP1 inh)
O=Cc1ccc(OCc2ccccc2)cc1	none (no result: EPAC2 antag, EPAC2 agonist, EPAC1 antag, EPAC1 ag, USP1 inh)
N#Cc1nc(Cc2ccccc2)oc1N1CCCCC1	none (no result: EPAC2 antag, EPAC2 agonist, EPAC1 antag, EPAC1 ag, USP1 inh)
COCCNc1nc(-c2ccc(N3CCCC3=O)cc2)cs1	ALOX12 inh 11.2µM (no result: EPAC2 antag, EPAC2 agonist, EPAC1 antag, EPAC1 ag, USP1 inh)
CCN1C(=O)COc2ccc(NC(=O)c3cc(=O)c4cc(C)cc(C)c4o3)cc21	none (no result: EPAC2 antag, EPAC2 agonist, EPAC1 antag, EPAC1 ag, USP1 inh)
O=C1N2CCCc3cccc(c32)C12Nc1ccccc1S2 (centres undefined)	ALOX12 inh 25.1µM
CCOc1ccccc1Nc1nc(N)c(C(=O)c2ccc(CC)cc2)s1	none (no result: EPAC2 antag, EPAC2 agonist, EPAC1 antag, EPAC1 ag, USP1 inh)
O=C(N/N=C/c1cc(-c2ccccc2)sc1Cl)c1ccccc1	none (no result: EPAC2 antag, EPAC2 agonist, EPAC1 antag, EPAC1 ag, USP1 inh)
COc1ccccc1Cc1c(-c2ccco2)nc2ccc(Br)cn12	EPAC1 antag inconclusive, ALOX12 inh 18µM (no result: USP1 inh)
CC(=Nc1ccc(Cl)cc1N)c1c(O)cc(C)oc1=O	ALOX12 inh 35.5µM (no result: EPAC2 antag, EPAC2 agonist, EPAC1 antag, EPAC1 ag, USP1 inh)
CC(=Cc1ccccc1)C=C1SC(=S)N(CCCC(=O)Nc2ccc(C(=O)O)c(O)c2)C1=O	EPAC1 antag 50.1µM, ALOX12 inh inconclusive (no result: USP1 inh)
O=C(O)c1cc(-c2cccc3ccccc23)nc2ccccc12	none
CCOc1ccc(C=Nc2ccc(N(C)C)cc2)cc1	ALOX12 inh 32µM (no result: EPAC2 antag, EPAC2 agonist, EPAC1 antag, EPAC1 ag, USP1 inh)
CCCC1=NN(c2ccc([N+](=O)[O-])cc2)C(=O)/C1=C\N(C)C	ALOX12 inh 44.7µM
N#CC(C#N)=Cc1ccc(-c2ccc(S(=O)(=O)N=C(N)N)cc2)o1	USP1 inh inconclusive, ALOX12 inh 25µM
O=C(c1ccccc1-c1ncc(-c2ccccc2)o1)N1CCN(C(=O)C2CC2)CC1	none (no result: EPAC2 antag, EPAC2 agonist, EPAC1 antag, EPAC1 ag, USP1 inh)
O=C(O)c1cc(-c2c[nH]c3ccccc23)nc2cc3ccccc3cc12	ALOX12 inh 12.6µM (no result: EPAC2 antag, EPAC2 agonist, EPAC1 antag, EPAC1 ag, USP1 inh)
Cc1cc2nc(-c3cccnc3SCC(=O)NCc3ccco3)[nH]c2cc1C	ALOX12 inh inconclusive
CCOC(=O)c1c(N2C(=O)CC(Sc3ccccc3C(=O)O)C2=O)sc2c1CCCC2 (centres undefined)	ALOX12 inh 16µM
CCCCC(CC)CN=C(N)NC(N)=NCCCCCCN=C(N)NC(N)=NCC(CC)CCCC (centres undefined)	EPAC2 antag inconclusive, EPAC1 antag inconclusive, USP1 inh 31.6µM, ALOX12 inh inconclusive
COc1ccc(C2C3=C(CCCC3=O)Nc3c(C#N)cnn32)cc1OC (centres undefined)	none (no result: EPAC2 antag, EPAC2 agonist, EPAC1 antag, EPAC1 ag, USP1 inh)

Screening data: PubChem BioAssay, National Center for Advancing Translational Sciences (NCATS)
